{"source": "PubChem BioAssay (NCI)", "note": "This is part of a sample that, as a whole, favours compounds with a hit. Of some 83,000 tested, about 20% had one in any assay.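 Single-concentration screen, 48 h exposure, 96-well plates. Endpoint: percent growth. Below 10 = active.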 The source made the active and inactive calls.", "data": [{"tested_on": "A498 renal", "test": "NCI-60 one-dose screen, 48 h (100 = growth as untreated, 0 = no growth, -100 = all killed)", "details": "10 µM unless noted", "values": [{"molecule": "c1ccc(C(c2nc3ncncc3[nH]2)N2CSc3nc4ccccc4n3C2)cc1", "note": "(stereo not given)", "growth": "102% (inactive)"}, {"molecule": "COCCNc1ccc2ncc(C#Cc3cncc(C(=O)Nc4ccc(CN5CCN(C)CC5)c(C(F)(F)F)c4)c3)n2n1", "growth": "-98% (active)"}, {"molecule": "O=c1c2ccccc2nc(COc2ccccc2)n1NS(=O)(=O)c1ccc(Cl)cc1", "growth": "63.3% (inactive)"}, {"molecule": "NC(N)=Nc1ccc(Oc2cccc(Nc3ccc(Cl)c(C(F)(F)F)c3)c2)cn1", "growth": "-7.17% (active)"}, {"molecule": "O=C1CC(=O)N2CSCN(C(c3ccccc3)c3nc4ncncc4[nH]3)C2=N1", "note": "(stereo not given)", "growth": "85.8% (inactive)"}, {"molecule": "COc1cc(/C=N/NC(=O)c2cn(C3CC3)c3c(OC)c(N4CC5CCCNC5C4)c(F)cc3c2=O)ccc1O", "note": "(stereo not given)", "growth": "99.4% (inactive)"}, {"molecule": "C[C@H](CCC(=O)NCc1ccc(C(=O)Nc2ccccc2N)cc1)[C@H]1CC[C@H]2[C@@H]3[C@@H](O)C[C@@H]4C[C@H](O)CC[C@]4(C)[C@H]3CC[C@]12C", "growth": "59.5% (inactive)"}, {"molecule": "N#Cc1cn(Cc2ccc(Cl)cc2Cl)c(C(=O)c2ccc(Br)cc2)c1N", "growth": "86.7% (inactive)"}, {"molecule": "CCNC(=O)N1CCc2cc(OC)c(OCCc3ccc(OC)nc3)cc2C1c1ccc(OC)cc1C", "note": "(stereo not given)", "growth": "14.1% (inactive)"}, {"molecule": "C=CCn1c(-c2nc3ccc(C(=C(C#N)C#N)c4ccccc4)cc3[nH]2)cc2cc(Br)ccc21", "growth": "87.7% (inactive)"}, {"molecule": "Cc1ccc(S(=O)(=O)NCCNc2nc(Nc3ccc(N4CCN(C)CC4)cc3)nc3ccsc23)cc1", "growth": "110% (inactive)"}, {"molecule": "COc1cc2nc(Cl)nc(Nc3cccc(C4=Nc5c(N)nc(N)nc5NC(c5ccc(Cl)cc5)C4)c3)c2cc1OC", "note": "(stereo not given)", "growth": "99.4% (inactive)"}]}, {"tested_on": "CCRF-CEM leukemia", "test": "NCI-60 one-dose screen, 48 h (100 = growth as untreated, 0 = no growth, -100 = all killed)", "details": "10 µM unless noted", "values": [{"molecule": "COc1ccc2[nH]cc(-c3csc4nc(-c5ccccc5)cn34)c2c1", "growth": "16.2% (inactive)"}, {"molecule": "COc1cc(Cn2cc3c(c2)-c2onc(CN4CCCC4)c2CC3)cc(OC)c1OC", "growth": "89% (inactive)"}, {"molecule": "COC(=O)/C=C/c1c(C2(C)NC(=O)c3ccccc3N2)c(=O)oc2ccc(Cl)cc12", "note": "(stereo not given)", "growth": "101% (inactive)"}, {"molecule": "Cc1ccc2c(c1)Oc1nc(N)c(C#N)c(N)c1C2Sc1ccc(F)cc1", "note": "(stereo not given)", "growth": "-21.1% (active)"}, {"molecule": "COc1ccc(Cn2cc3c(c2-c2cc(OC)c(OC)c(OC)c2)CCc2c(CN4CCCC4)noc2-3)cc1", "growth": "16.3% (inactive)"}, {"molecule": "COc1ccc(Cn2cc3c(c2-c2cc(OC)c(OC)c(OC)c2)CCc2c(CN4CCOCC4)noc2-3)cc1", "growth": "16.3% (inactive)"}, {"molecule": "CCNC(=O)N1CCc2cc(OC)c(OCCc3ccc(OC)cc3)cc2C1c1ccc([N+](=O)[O-])cc1C", "note": "(stereo not given)", "growth": "33.4% (inactive)"}, {"molecule": "COc1ccc([C@@H]2[C@@H](O)C(=O)N2c2cc(OC)c(OC)c(OC)c2)cc1F", "growth": "18.5% (inactive)"}, {"molecule": "Cc1ccc(-c2nnc(SCc3ccc(O)c4ncccc34)n2-c2ccccc2)cc1", "growth": "8.76% (active)"}, {"molecule": "COc1cc2oc(-c3cccc(C(=O)N[C@@H](CC(C)C)C(=O)OC(C)(C)C)c3)cc(=O)c2c(OC)c1OC", "growth": "40.2% (inactive)"}, {"molecule": "Cc1ccc(S(=O)(=O)N(CC[C@@H]2C[C@H]2c2cc3ccccc3o2)S(=O)(=O)c2ccc(C)cc2)cc1", "growth": "93.3% (inactive)"}, {"molecule": "Brc1ccccc1/C=N/Nc1nc(N/N=C/c2ccccc2Br)nc(N2CCOCC2)n1", "growth": "80.1% (inactive)"}, {"molecule": "CC1=NC2=NC(=O)/C(=C3/N=C(C)C=C(c4ccccc4)N3N)NN2C(c2ccccc2)=C1", "growth": "109% (inactive)"}, {"molecule": "CN(C)CCN(C)c1ccc2ncc(C#Cc3cncc(C(=O)Nc4ccc(CN5CCN(C)CC5)c(C(F)(F)F)c4)c3)n2n1", "growth": "7.73% (active)"}, {"molecule": "NC(N)=Nc1ccc(Oc2cccc(Nc3ccc(Br)c(C(F)(F)F)c3)c2)cn1", "growth": "0.633% (active)"}, {"molecule": "COc1cc(Cn2cc3c(c2)-c2onc(CN4CCOCC4)c2CC3)cc(OC)c1OC", "growth": "96.9% (inactive)"}, {"molecule": "Cc1cc(-c2ccc(Cl)cc2)n(Cc2nnc(SCC(=O)Nc3ccc(S(N)(=O)=O)cc3)n2-c2ccc([N+](=O)[O-])cc2)n1", "growth": "79.8% (inactive)"}, {"molecule": "COc1ccc(C(=O)CSc2nc3c(c(Nc4ccc(S(N)(=O)=O)cc4)n2)CCCC3)cc1", "growth": "83.1% (inactive)"}, {"molecule": "CCn1c(SCC(=O)Nc2cccc(C(=O)/C=C/c3cc(OC)c(OC)c(OC)c3)c2)nc2ccccc2c1=O", "growth": "4.6% (active)"}, {"molecule": "Nc1ncc(-c2ccc(NS(=O)(=O)c3ccc(Cl)c(Cl)c3)cc2)[nH]1", "growth": "55.2% (inactive)"}, {"molecule": "Cc1nn(-c2ccccc2)c2ncnc(N/N=C/c3ccccc3O)c12", "growth": "8.92% (active)"}, {"molecule": "COc1cc(-c2nnc(SCc3ccc(O)c4ncccc34)n2-c2ccccc2)cc(OC)c1OC", "growth": "5.95% (active)"}, {"molecule": "Oc1ccc(CSc2nnc(-c3ccc(Cl)cc3)n2-c2ccccc2)c2cccnc12", "growth": "20.8% (inactive)"}, {"molecule": "CCc1ccc(SC2c3ccc(N(CC)CC)cc3Oc3nc(N)c(C#N)c(N)c32)cc1", "note": "(stereo not given)", "growth": "-23.7% (active)"}, {"molecule": "CS(=O)(=O)Nc1cc(-c2ccc3ncc(C#N)c(NCc4ccccc4O)c3c2)cnc1Cl", "growth": "19.9% (inactive)"}, {"molecule": "NS(=O)(=O)c1ccc(Nc2cc(-c3ccccc3)nc(SCC(=O)c3ccccc3)n2)cc1", "growth": "98.3% (inactive)"}, {"molecule": "c1ccc(C(c2nc3ncncc3[nH]2)N2CSc3nc4ccccc4n3C2)cc1", "note": "(stereo not given)", "growth": "108% (inactive)"}, {"molecule": "COCCNc1ccc2ncc(C#Cc3cncc(C(=O)Nc4ccc(CN5CCN(C)CC5)c(C(F)(F)F)c4)c3)n2n1", "growth": "11.2% (inactive)"}, {"molecule": "O=c1c2ccccc2nc(COc2ccccc2)n1NS(=O)(=O)c1ccc(Cl)cc1", "growth": "97% (inactive)"}, {"molecule": "NC(N)=Nc1ccc(Oc2cccc(Nc3ccc(Cl)c(C(F)(F)F)c3)c2)cn1", "growth": "-7% (active)"}, {"molecule": "O=C1CC(=O)N2CSCN(C(c3ccccc3)c3nc4ncncc4[nH]3)C2=N1", "note": "(stereo not given)", "growth": "108% (inactive)"}, {"molecule": "COc1cc(/C=N/NC(=O)c2cn(C3CC3)c3c(OC)c(N4CC5CCCNC5C4)c(F)cc3c2=O)ccc1O", "note": "(stereo not given)", "growth": "2.53% (active)"}, {"molecule": "C[C@H](CCC(=O)NCc1ccc(C(=O)Nc2ccccc2N)cc1)[C@H]1CC[C@H]2[C@@H]3[C@@H](O)C[C@@H]4C[C@H](O)CC[C@]4(C)[C@H]3CC[C@]12C", "growth": "7.16% (active)"}, {"molecule": "N#Cc1cn(Cc2ccc(Cl)cc2Cl)c(C(=O)c2ccc(Br)cc2)c1N", "growth": "108% (inactive)"}, {"molecule": "CCNC(=O)N1CCc2cc(OC)c(OCCc3ccc(OC)nc3)cc2C1c1ccc(OC)cc1C", "note": "(stereo not given)", "growth": "39.3% (inactive)"}, {"molecule": "C=CCn1c(-c2nc3ccc(C(=C(C#N)C#N)c4ccccc4)cc3[nH]2)cc2cc(Br)ccc21", "growth": "50.5% (inactive)"}, {"molecule": "Cc1ccc(S(=O)(=O)NCCNc2nc(Nc3ccc(N4CCN(C)CC4)cc3)nc3ccsc23)cc1", "growth": "74.3% (inactive)"}, {"molecule": "COc1cc2nc(Cl)nc(Nc3cccc(C4=Nc5c(N)nc(N)nc5NC(c5ccc(Cl)cc5)C4)c3)c2cc1OC", "note": "(stereo not given)", "growth": "3.94% (active)"}]}]}
